Measured values taken from PubChem BioAssay (NCATS).
Values joined by “and” are separate entries in the source; they are usually repeats but may differ in a detail not shown here. Equal values may be shown once. Records with an inconclusive call do not appear. Where a structure was tested more than once in an assay, its records may differ in their call. Active and inactive are the calls of the source. Calls follow the shape of the dose curve; as a rule, active = well fitted cell-killing curve with a large enough effect; inconclusive = small, poorly fitted or top-dose-only effect, or effect the other way; inactive = no such curve, though single readings can be large or run the other way.

Assay: Viability qHTS for spleen associated tyrosine kinase inhibitor (SYKi) drug resistant MV4-11 cells (AID 1963824); also: nearly all actives have a fitted effect of over 35% in size
Details: SYKi-resistant MV4-11 viability, CellTiter-Glo, 72 h; series mostly up to 45 µM; viability, % of control: at the top concentration
How it was run: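 CellTiter-Glo luminescence, read 10 min after reagent addition, reports viability after a 72 hr compound exposure. Cells are an MV4-11 line made resistant to SYK inhibition, seeded at 500 per well onto compound-containing plates.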
Potency is read from the fitted curve at half-maximal effect.

| Compound | viability, % of control | Potency |
| --- | --- | --- |
| COc1ccc(S(=O)(=O)Nc2nnc(CC(C)C)s2)cc1 | 91.4% (inactive) | – |
| CCc1cc(C(N)=O)ccc1-n1nc(C(C)C)c2c(-n3cnc(-c4cnn(C)c4)c3)ccnc21 | – | 590 nM (active) |
| CCCCCCCCCCCCCCCC[n+]1ccccc1 | – | 668 nM (active) |
| CCS(=O)(=O)N1CCC([C@@H](C)n2c(C)c(C(=O)NCc3c(OC)cc(C)[nH]c3=O)c3ccccc32)CC1 | 86.7% (inactive) | – |
| COc1cc(C(=S)N2CCOCC2)ccc1O | 79.8% (inactive) | – |
| COc1cc(OC)c(/C=C/S(=O)(=O)Cc2ccc(OC)c(NCC(=O)O)c2)c(OC)c1 | – | 51.7 nM (active) and 118 nM (active) |
| C#C[C@]1(O)CC[C@H]2[C@@H]3CCc4cc(O)ccc4[C@H]3CC[C@@]21C | – | inactive and 7.42 µM (active) |
| C[C@H]1C[C@H]2[C@@H]3CCC4=CC(=O)C=C[C@]4(C)[C@H]3C(=O)C[C@]2(C)[C@@]1(O)C(=O)CO | – | inactive |
| COc1ccc([C@@H]2Sc3ccccc3N(CCN(C)C)C(=O)[C@@H]2OC(C)=O)cc1 | – | 7.5 µM (active) and inactive |
| CN(C)Cc1ccc(S(=O)(=O)n2ccc(/C=C/C(=O)NO)c2)cc1 | – | 2350 nM (active) |
| C[C@@H]1C(=O)OC2[C@H](O)[C@]34[C@H]5C[C@@H](C(C)(C)C)[C@]36[C@@H](OC(=O)[C@@H]6O)O[C@@]4(C(=O)O5)[C@]21O (stereo not given in full) | 93.2% (inactive) | – |
| CCC(CC)CC1(C(=O)Nc2ccccc2SC(=O)C(C)C)CCCCC1 | 91.4% (inactive) | – |
| C#Cc1ccc(-c2ccccc2F)cc1 | 80.4% (inactive) | – |
| CC(=O)c1ccc2c(c1)c1cc(C(C)=O)ccc1n2CCNC(C)C | – | 525 nM (active) |
| CC(=O)Oc1cccc(O)c1 | 79.7% (inactive) | – |
| COc1ccc(S(=O)(=O)N2CCc3cccc(-c4ccncc4)c32)cc1 | – | 833 nM (active) |
| C[C@@H](C(=O)Nc1ccc(Cl)cc1)C1CCC(c2ccnc3ccc(F)cc23)CC1 (stereo not given in full) | – | 14800 nM (active) |
| Cc1cccc(C)c1NC(=O)CN(CC(=O)O)CC(=O)O | 67.4% (inactive) | – |
| Cc1nc2cccc(N)c2c(=O)n1C1CCC(=O)NC1=O (stereo not given) | 91.9% (inactive) | – |
| CCCN1CCCC[C@H]1C(=O)Nc1c(C)cccc1C | 81.6% (inactive) | – |

| Compound | viability, % of control | Potency |
| --- | --- | --- |
| COc1cc2c(cc1OC(C)C)[C@H](c1ccc(Cl)cc1)N(c1ccc(N(C)CC3CCC(N4CCN(C)C(=O)C4)CC3)cc1)C(=O)C2 (stereo not given in full) | – | 9.2 µM (active) and 8.33 µM (active) |
| C[C@@H]1CC(=O)Nc2cccc(-c3cnn(C(C)(C)C)c3)c2N1 | – | 11800 nM (active) |
| CC(=O)c1cc2c(o1)C(=O)c1ccccc1C2=O | – | 1320 nM (active) |
| O=S1(=O)OC(c2ccc(O)cc2)(c2ccc(O)cc2)c2ccccc21 | 80.9% (inactive) | – |
| Cc1c(N(C)C)c(=O)n(-c2ccccc2)n1C | 78.8% (inactive) | – |
| CC(=NNC(=O)c1cccc(S(=O)(=O)N2CCOCC2)c1)c1cc(Cl)ccc1O | – | 742 nM (active) |
| Cn1cc(/C=C/C(=O)c2cccc(F)c2)cc1/C=C/C(=O)NO | – | 4170 nM (active) |
| O=C(CCCl)NCCc1ccccc1 | 90.7% (inactive) | – |
| CN1C(=O)[C@@H](NC(=O)c2n[nH]c(Cc3ccccc3)n2)COc2ccccc21 | 87.2% (inactive) | – |
| Cc1c(C(=O)NCCO)[n+](=O)c2ccccc2n1[O-] | 87% (inactive) | – |
| CC1(C)S[C@H]2[C@H](NC(=O)[C@@H](N)c3ccc(O)cc3)C(=O)N2[C@H]1C(=O)O | 89.7% (inactive) | – |
| CSc1ccc(C(=O)c2[nH]c(=O)[nH]c2C)cc1 | 63.8% (inactive) | – |
| Cc1ccc(C(=O)Nc2ccc(CN3CCN(C)CC3)c(C(F)(F)F)c2)cc1C#Cc1cnc2[nH]ncc2c1 | 5.56% (inactive) | – |
| Oc1cc(O)cc(/C=C/c2ccc(O)c(O)c2)c1 | – | 5.9 µM (active) and 2.59 µM (active) |
| N=C1CCCN1Cc1[nH]c(=O)[nH]c(=O)c1Cl | 98.1% (inactive) | – |
| Nc1ccc(S(=O)(=O)c2ccc(N)cc2)cc1 | 83% (inactive) | – |
| CO[C@H]1/C=C/O[C@@]2(C)Oc3c(C)c(O)c4c(O)c(c5c(c4c3C2=O)=NC2(CCN(CC(C)C)CC2)N=5)NC(=O)/C(C)=C/C=C/[C@H](C)[C@H](O)[C@@H](C)[C@@H](O)[C@@H](C)[C@H](OC(C)=O)[C@@H]1C | – | 18600 nM (active) |
| C=CC(=O)N1CCC[C@@H](n2nc(-c3ccc(Oc4ccccc4)cc3)c3c(N)ncnc32)C1 | – | 1.3 µM (active) and 1.18 µM (active) |
| Nc1ccc([N+](=O)[O-])c(C(F)(F)F)c1 | 73.5% (inactive) | – |
| c1cc(-c2cnn3cc(-c4ccc(N5CCNCC5)cc4)cnc23)c2cccnc2c1 | – | 920 nM (active) |
